From PubChem BioAssay (NCI)
About 83,000 compounds went through this panel and 20% of them were active in at least one assay; those are over-represented in the sample as a whole.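 48-hour exposure, single concentration, 96-well plates; percent growth endpoint where 0 means no net growth. Active: below 10.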 The source made the active and inactive calls.

Columns and labels:
Assay in all cases: NCI-60 one-dose screen, 48 h (100 = growth as untreated, 0 = no growth, -100 = all killed)
Details in all cases: 10 µM unless noted
SR leukemia = test system: SR leukemia
RPMI-8226 leukemia = test system: RPMI-8226 leukemia
OVCAR-8 ovarian = test system: OVCAR-8 ovarian
OVCAR-5 ovarian = test system: OVCAR-5 ovarian
OVCAR-4 ovarian = test system: OVCAR-4 ovarian
SK-OV-3 ovarian = test system: SK-OV-3 ovarian
IGROV1 ovarian = test system: IGROV1 ovarian
OVCAR-3 ovarian = test system: OVCAR-3 ovarian
HS 578T breast = test system: HS 578T breast
NCI/ADR-RES ovarian = test system: NCI/ADR-RES ovarian
T-47D breast = test system: T-47D breast
BT-549 breast = test system: BT-549 breast
MDA-MB-435 melanoma = test system: MDA-MB-435 melanoma
SW-620 colon = test system: SW-620 colon
MCF7 breast = test system: MCF7 breast
HCT-116 colon = test system: HCT-116 colon
HCC-2998 colon = test system: HCC-2998 colon
KM12 colon = test system: KM12 colon

Measured: growth

CC(=O)N1c2ccccc2NC2=C(C(=O)N(Cc3ccccc3)C2(C)C)C1c1ccco1 (stereo unspecified)
active: OVCAR-3 ovarian -7.66% | MDA-MB-435 melanoma -56.2% | HCT-116 colon 7.52% | HCC-2998 colon 3.73%
inactive: SR leukemia 23.3% | RPMI-8226 leukemia 23.4% | OVCAR-8 ovarian 26.1% | OVCAR-5 ovarian 25.9% | OVCAR-4 ovarian 48.8% | SK-OV-3 ovarian 22.7% | IGROV1 ovarian 26.8% | HS 578T breast 10.7% | NCI/ADR-RES ovarian 82.9% | T-47D breast 35.1% | BT-549 breast 47.6% | SW-620 colon 21.7% | MCF7 breast 15.3% | KM12 colon 14.8%

N#CC1=C(N)Oc2c(ccc3ccccc23)C1c1ccc([N+](=O)[O-])cc1 (stereo unspecified)
active: MDA-MB-435 melanoma 6.07%
inactive: SR leukemia 20.2% | RPMI-8226 leukemia 89.5% | OVCAR-8 ovarian 93.3% | OVCAR-5 ovarian 95.7% | OVCAR-4 ovarian 90.8% | SK-OV-3 ovarian 80% | IGROV1 ovarian 50.4% | OVCAR-3 ovarian 76.5% | HS 578T breast 87.5% | NCI/ADR-RES ovarian 52.8% | T-47D breast 74.6% | BT-549 breast 83.1% | SW-620 colon 55.5% | MCF7 breast 51.8% | HCT-116 colon 68.8% | HCC-2998 colon 85.9% | KM12 colon 50.4%

CCCCCCOc1ccc(/C=N/Nc2cc(C)nc3ccc(Br)cc23)cc1
inactive: SK-OV-3 ovarian 101% | BT-549 breast 106%
active: SR leukemia -32.2% | RPMI-8226 leukemia -42.4% | OVCAR-8 ovarian -36.1% | OVCAR-5 ovarian -92.7% | OVCAR-4 ovarian -88.5% | IGROV1 ovarian -85.3% | OVCAR-3 ovarian -91.6% | HS 578T breast -40.4% | NCI/ADR-RES ovarian -67.1% | T-47D breast -11% | MDA-MB-435 melanoma -87.7% | SW-620 colon -72.5% | MCF7 breast -67% | HCT-116 colon -66.4% | HCC-2998 colon -94.5% | KM12 colon -84.7%

c1cnc2nc3c(cc2c1)oc1ccccc13
inactive: SR leukemia 80.7% | RPMI-8226 leukemia 94.1% | OVCAR-8 ovarian 100% | OVCAR-5 ovarian 105% | OVCAR-4 ovarian 103% | SK-OV-3 ovarian 121% | IGROV1 ovarian 97.2% | OVCAR-3 ovarian 115% | HS 578T breast 102% | NCI/ADR-RES ovarian 100% | T-47D breast 100% | BT-549 breast 98.8% | MDA-MB-435 melanoma 103% | SW-620 colon 99.4% | MCF7 breast 86.6% | HCT-116 colon 101% | HCC-2998 colon 100% | KM12 colon 98.2%

Clc1ccc(C2CC(c3cccc(Nc4ccncc4)c3)=NN2c2ccc(Cl)cc2)cc1 (stereo unspecified)
active: SR leukemia 2.85% | RPMI-8226 leukemia 0.298% | OVCAR-8 ovarian -38.9% | OVCAR-4 ovarian -14.5% | IGROV1 ovarian 7.44% | BT-549 breast -80.2% | MDA-MB-435 melanoma -79% | SW-620 colon -67.6% | MCF7 breast -41.1% | HCT-116 colon -73.2% | HCC-2998 colon -74% | KM12 colon -77.3%
inactive: OVCAR-5 ovarian 65.4% | SK-OV-3 ovarian 83.7% | OVCAR-3 ovarian 31% | HS 578T breast 54% | NCI/ADR-RES ovarian 11.2% | T-47D breast 52.2%

O=C(CNCCO)Nc1ccc2ncnc(Nc3ccc(OCc4cccc(F)c4)c(Cl)c3)c2c1
inactive: SR leukemia 12.9% | RPMI-8226 leukemia 88.2% | OVCAR-8 ovarian 80.4% | OVCAR-5 ovarian 85.5% | OVCAR-4 ovarian 93.8% | SK-OV-3 ovarian 16.4% | IGROV1 ovarian 33.6% | OVCAR-3 ovarian 72.7% | HS 578T breast 103% | NCI/ADR-RES ovarian 90.1% | T-47D breast 45.2% | BT-549 breast 80.5% | MDA-MB-435 melanoma 96.8% | SW-620 colon 106% | MCF7 breast 82.5% | HCT-116 colon 64.3% | HCC-2998 colon 97% | KM12 colon 87%

Nc1ccccc1NC(=O)c1ccc(CN2CCC/C(=C\c3cccc(Cl)c3)C2=O)cc1
active: RPMI-8226 leukemia -18.7% | OVCAR-3 ovarian 5.7% | NCI/ADR-RES ovarian 5% | BT-549 breast -9.32% | MDA-MB-435 melanoma 3.87% | MCF7 breast 8.72% | HCT-116 colon 6.06% | KM12 colon 4.58%
inactive: SR leukemia 10.4% | OVCAR-8 ovarian 10.2% | OVCAR-5 ovarian 36.7% | OVCAR-4 ovarian 33.7% | SK-OV-3 ovarian 13.1% | IGROV1 ovarian 17.8% | HS 578T breast 43.1% | T-47D breast 32.4% | SW-620 colon 23.9% | HCC-2998 colon 12.4%

S=c1[nH]cccc1-c1nnc2n1Nc1nc3ccccc3cc1CS2
inactive: SR leukemia 95.7% | RPMI-8226 leukemia 99.2% | OVCAR-8 ovarian 98% | OVCAR-5 ovarian 96% | OVCAR-4 ovarian 101% | SK-OV-3 ovarian 82.1% | IGROV1 ovarian 90.7% | OVCAR-3 ovarian 105% | HS 578T breast 96.4% | NCI/ADR-RES ovarian 98.2% | T-47D breast 95.4% | BT-549 breast 100% | MDA-MB-435 melanoma 106% | SW-620 colon 99.4% | MCF7 breast 103% | HCT-116 colon 94.9% | HCC-2998 colon 98.5% | KM12 colon 109%

COc1cccc(C(Cc2ccccc2)Nc2ccccc2)c1OC (stereo unspecified)
inactive: SR leukemia 102% | RPMI-8226 leukemia 89.7% | OVCAR-8 ovarian 99% | OVCAR-5 ovarian 103% | OVCAR-4 ovarian 98.1% | SK-OV-3 ovarian 91.3% | IGROV1 ovarian 86.8% | OVCAR-3 ovarian 98.4% | HS 578T breast 106% | NCI/ADR-RES ovarian 98.2% | T-47D breast 80.6% | BT-549 breast 101% | MDA-MB-435 melanoma 105% | SW-620 colon 95.1% | MCF7 breast 102% | HCT-116 colon 77% | HCC-2998 colon 91.2% | KM12 colon 99.6%

CN(C)CCCn1c2c(c3ccc(-c4ccn[nH]4)cc3c1=O)C(=O)c1ccccc1-2
active: SR leukemia -1.12% | RPMI-8226 leukemia -0.979% | MCF7 breast 9.49%
inactive: OVCAR-8 ovarian 23.7% | OVCAR-5 ovarian 59.2% | OVCAR-4 ovarian 77.9% | SK-OV-3 ovarian 23.5% | IGROV1 ovarian 41.2% | OVCAR-3 ovarian 66.9% | HS 578T breast 68.6% | NCI/ADR-RES ovarian 50.3% | T-47D breast 43.2% | BT-549 breast 56.1% | MDA-MB-435 melanoma 78.4% | SW-620 colon 37.1% | HCT-116 colon 28.9% | HCC-2998 colon 53.8% | KM12 colon 18.1%

CC(C)(O)C1CCCN1C(=O)c1ccccc1I (stereo unspecified)
inactive: SR leukemia 106% | RPMI-8226 leukemia 92.6% | OVCAR-8 ovarian 109% | OVCAR-5 ovarian 87.3% | OVCAR-4 ovarian 25.4% | SK-OV-3 ovarian 89.8% | IGROV1 ovarian 87.6% | OVCAR-3 ovarian 92.5% | HS 578T breast 85.7% | NCI/ADR-RES ovarian 87.8% | T-47D breast 85.7% | BT-549 breast 133% | MDA-MB-435 melanoma 93.2% | SW-620 colon 95.4% | MCF7 breast 91.6% | HCT-116 colon 68.9% | HCC-2998 colon 112% | KM12 colon 94.3%

COc1ccc(-c2nc(N/N=C/c3cccc(Br)c3)nc(N3CCOCC3)c2C#N)cc1
inactive: RPMI-8226 leukemia 35.8% | OVCAR-8 ovarian 69.9% | OVCAR-5 ovarian 111% | OVCAR-4 ovarian 81.2% | SK-OV-3 ovarian 97.1% | IGROV1 ovarian 89.1% | OVCAR-3 ovarian 74.6% | HS 578T breast 68% | NCI/ADR-RES ovarian 83.3% | T-47D breast 77% | BT-549 breast 100% | MDA-MB-435 melanoma 87.9% | SW-620 colon 14% | MCF7 breast 59.3% | HCT-116 colon 32.9% | HCC-2998 colon 75.4% | KM12 colon 44.2%
active: SR leukemia -21.3%

O=c1[nH]nc(-c2ccc(Cl)cc2)cc1Cc1cccc([N+](=O)[O-])c1
active: SR leukemia -44.9%
inactive: RPMI-8226 leukemia 51.6% | OVCAR-8 ovarian 101% | OVCAR-5 ovarian 107% | OVCAR-4 ovarian 80% | SK-OV-3 ovarian 88.8% | IGROV1 ovarian 82.4% | OVCAR-3 ovarian 101% | HS 578T breast 49.1% | NCI/ADR-RES ovarian 101% | T-47D breast 85.2% | BT-549 breast 133% | MDA-MB-435 melanoma 112% | SW-620 colon 101% | MCF7 breast 84.8% | HCT-116 colon 100% | HCC-2998 colon 130% | KM12 colon 93.3%

CC(=O)c1cc2c(N)c(C(=O)Nc3cncc4ccccc34)sc2nc1C
inactive: SR leukemia 77.5% | RPMI-8226 leukemia 94.9% | OVCAR-8 ovarian 104% | OVCAR-5 ovarian 104% | OVCAR-4 ovarian 113% | SK-OV-3 ovarian 93.6% | IGROV1 ovarian 104% | OVCAR-3 ovarian 110% | HS 578T breast 95.3% | NCI/ADR-RES ovarian 104% | T-47D breast 93.8% | BT-549 breast 105% | MDA-MB-435 melanoma 43.6% | SW-620 colon 103% | MCF7 breast 91.6% | HCT-116 colon 101% | HCC-2998 colon 106% | KM12 colon 94.3%

COc1cc2nc(-c3ccc(C(F)(F)F)cc3)cc(OCCCN3CCCCC3)c2cc1OC
active: SR leukemia 8.2% | MDA-MB-435 melanoma -6.42%
inactive: RPMI-8226 leukemia 24.8% | OVCAR-8 ovarian 52.4% | OVCAR-5 ovarian 57.7% | OVCAR-4 ovarian 54.7% | SK-OV-3 ovarian 77.8% | IGROV1 ovarian 31.8% | OVCAR-3 ovarian 60.1% | HS 578T breast 59.1% | NCI/ADR-RES ovarian 49.7% | T-47D breast 35.3% | BT-549 breast 39.3% | SW-620 colon 30.4% | MCF7 breast 36.2% | HCT-116 colon 25.5% | HCC-2998 colon 56% | KM12 colon 36.6%

CCCCCCCCCCN=C(N)N=C(N)N
inactive: SR leukemia 37.8% | RPMI-8226 leukemia 34.8% | OVCAR-8 ovarian 43.5% | OVCAR-5 ovarian 64.1% | OVCAR-4 ovarian 44.9% | SK-OV-3 ovarian 52.3% | IGROV1 ovarian 12.1% | OVCAR-3 ovarian 41.9% | HS 578T breast 55% | NCI/ADR-RES ovarian 79.5% | T-47D breast 29.4% | BT-549 breast 15.6% | MDA-MB-435 melanoma 37.7% | SW-620 colon 58.5% | MCF7 breast 32.9% | HCT-116 colon 41.9% | HCC-2998 colon 49.5% | KM12 colon 28.5%

CCCCCCCCCCCCC1CCC/C=C\CCC(=O)O1 (stereo unspecified)
inactive: SR leukemia 71.4% | RPMI-8226 leukemia 94% | OVCAR-8 ovarian 100% | OVCAR-5 ovarian 102% | OVCAR-4 ovarian 109% | SK-OV-3 ovarian 95.3% | IGROV1 ovarian 102% | OVCAR-3 ovarian 102% | HS 578T breast 107% | NCI/ADR-RES ovarian 102% | T-47D breast 90% | BT-549 breast 112% | MDA-MB-435 melanoma 104% | SW-620 colon 103% | MCF7 breast 95.6% | HCT-116 colon 91.1% | HCC-2998 colon 104% | KM12 colon 110%
